# Assay results taken from PubChem BioAssay (NCI).
# The panel holds about 83,000 compounds, 20% with a hit somewhere; the sample as a whole holds those more often.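 Treatment: one concentration, 48 hours, 96-well format. Scoring: percent growth, with anything below 10 considered active.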 Unmarked numbers belong to inactive results. Calls of active or inactive are those of the source.
# Experiments:
# Assay in all cases: NCI-60 one-dose screen, 48 h (100 = growth as untreated, 0 = no growth, -100 = all killed)
# [1] = test system: NCI-H23 lung; details: 10 µM unless noted
# [2] = test system: NCI-H226 lung; details: 10 µM unless noted
# [3] = test system: NCI-H322M lung; details: 10 µM unless noted
# [4] = test system: NCI-H460 lung; details: 10 µM unless noted
# [5] = test system: HOP-92 NSCLC; details: 10 µM
# [6] = test system: NCI-H522 lung; details: 10 µM
# [7] = test system: A549/ATCC NSCLC; details: 10 µM unless noted
# [8] = test system: 786-0 renal; details: 10 µM unless noted
# [9] = test system: COLO 205 colon; details: 10 µM unless noted
# [10] = test system: DU-145 prostate; details: 10 µM unless noted
# [11] = test system: K-562 leukemia; details: 10 µM unless noted
# [12] = test system: MALME-3M melanoma; details: 10 µM unless noted
# [13] = test system: MDA-MB-231 breast; details: 10 µM unless noted
# [14] = test system: RXF 393 renal; details: 10 µM unless noted
# [15] = test system: SF-268 CNS; details: 10 µM unless noted
# [16] = test system: SF-295 CNS; details: 10 µM unless noted
# [17] = test system: SF-539 CNS; details: 10 µM unless noted
# [18] = test system: UACC-257 melanoma; details: 10 µM unless noted
# [19] = test system: HOP-62 NSCLC; details: 10 µM unless noted
# [20] = test system: M14 melanoma; details: 10 µM unless noted
Compound,growth [1],growth [2],growth [3],growth [4],growth [5],growth [6],growth [7],growth [8],growth [9],growth [10],growth [11],growth [12],growth [13],growth [14],growth [15],growth [16],growth [17],growth [18],growth [19],growth [20]
COc1cc(NC(C)CCCN)c2nccc(C)c2c1OC (stereo not given),51.8%,97.2%,103%,109%,47.9%,31.6%,144%,98.8%,50.6%,71.3%,65%,104%,59.5%,164%,126%,115%,41.3%,112%,,
O=Nc1ccc(O)c2ccccc12,-9.22% (active),101%,106%,,,,41.6%,77.7%,21.9%,56.7%,12.1%,-58.5% (active),52.5%,10.9%,10.5%,62.9%,0.651% (active),-68.5% (active),38.4%,-10.8% (active)
CCOC(=O)C1=C(C(F)(F)F)NC(=O)NC1CN1C(=O)c2ccccc2C1=O (stereo not given),99.3%,111%,107%,112%,60.8%,115%,115%,104%,116%,106%,76.1%,113%,100%,106%,103%,104%,100%,103%,,
Oc1ccc(Br)cc1/C=N/NC(=S)NC12CC3CC(CC(C3)C1)C2,1.36% (active),31.5%,36.5%,,,,8.34% (active),54.8%,68%,9.26% (active),0.99% (active),17.6%,-4.61% (active),-15.6% (active),8.34% (active),17%,36.7%,26.1%,16.1%,20.6%
O=C(Nc1ccc(-n2cc(-c3ccncc3)c(-c3ccc(Cl)c(O)c3)n2)cc1)Nc1cc(C(F)(F)F)cc(C(F)(F)F)c1,15.4%,42%,41.9%,,,,17.6%,-60.1% (active),-55.2% (active),36.4%,17.6%,12%,21.5%,-11.2% (active),25.9%,-5.6% (active),30.3%,8.73% (active),14%,6.9% (active)
O=CN/N=C/c1ccc(Cl)c([N+](=O)[O-])c1,26.5%,35.4%,28.6%,,,,14.5%,31.6%,26%,24.5%,15.4%,30%,43.9%,40.1%,21.5%,3.88% (active),22.2%,18.2%,20.8%,29%
CC1(C)N=C(N)N=C(N)N1c1cccc(CCCCOc2ccccc2)c1,24%,43.4%,35.6%,,,,11.2%,21.8%,29.3%,27.6%,16.2%,43.1%,46.8%,50.2%,27.2%,,34.1%,28.7%,11.4%,23.6%
C=C1CCC2C3(C)COC(c4ccccc4)OC3CCC2(C)C1C/C=C1/C(=O)OCC1O (stereo not given),87.2%,92.2%,87.3%,,,55.4%,,91%,,,,99.8%,89.4%,,,87.6%,,,117%,80.6%
CCCCS(=O)(=O)c1cc(Nc2ccc(O)c3c2C(=O)c2ccccc2C3=O)ccc1C,45.7%,87.8%,27.6%,,,,28.3%,87.1%,70.7%,42.1%,67%,2.26% (active),71.8%,76.1%,84.5%,,86.8%,75.8%,72.5%,21%
CCCOC(=O)c1c(C)n(C)c2scc[n+]12,29%,87.2%,51.2%,110%,30.1%,79.2%,62.9%,62.9%,84.9%,77.8%,65%,92.5%,80.1%,67.8%,89.3%,54.1%,81.1%,78.8%,,
N#Cc1c(N)nc(Nc2nc3ccccc3[nH]2)nc1-c1ccc(Cl)cc1,101%,81.2%,117%,,78.4%,90.4%,105%,,94.7%,123%,92.3%,125%,106%,114%,101%,112%,111%,109%,112%,103%
COCn1c(C(=O)OC)cc2oc(/C=C3/SC(=S)N(N)C3=O)cc21,103%,115%,77.5%,,,,105%,96.5%,110%,94.1%,63.7%,45.8%,110%,27.6%,73.1%,82.3%,90.3%,113%,122%,
O=C1C(Cl)=C(Nc2ccc(Nc3ccccc3)c(NC3=C(Cl)C(=O)c4ccccc4C3=O)c2)C(=O)c2ccccc21,88.4%,98.8%,57.3%,,,14.9%,92.7%,78.3%,-15.6% (active),104%,41.4%,39.4%,58.5%,74.3%,72.7%,,42.5%,79.8%,59.8%,118%
O=c1c2c(c3ccccc3n1-c1ccccc1)NC(=S)NC2c1ccc(Cl)cc1 (stereo not given),26.7%,65%,45.1%,,,,31.7%,18.6%,67.2%,47.2%,43.1%,39.2%,50.5%,46.3%,43.5%,25.9%,21.2%,44.1%,29.3%,29.1%
CCCCCCNC(=O)Oc1ccc(/C(=C(/C)Cc2ccc(OC)cc2)c2ccc(OCCN(C)C)cc2)cc1,82.5%,85.7%,86.5%,,,60%,54%,59.4%,-60.4% (active),78.7%,-38.8% (active),-34.7% (active),43%,51.4%,72.3%,65.8%,73.2%,5.2% (active),74.6%,-53.9% (active)
CC(C)(C)C(=O)CCCCCCCC/C=C/CCCC(O)c1ccco1 (stereo not given),102%,112%,95.5%,112%,79.1%,120%,108%,94.5%,124%,102%,82.4%,109%,102%,99.7%,106%,105%,97.3%,105%,,
O=C(/C=C\c1ccc(NCc2ccc(C(=O)O)cc2)cc1)CCl,94.3%,111%,97%,,,-78.1% (active),100%,90.4%,78.6%,112%,9.08% (active),88.8%,91.4%,65.2%,74%,96.4%,95%,85.6%,75.1%,90.7%
COc1ccc(CNCCCN2C(=O)c3ccc4c5c(ccc(c35)C2=O)C(=O)N(CCCNCc2ccc(OC)c(OC)c2OC)C4=O)c(OC)c1OC,-74.8% (active),-64.7% (active),-60.5% (active),,,-88.6% (active),-89.4% (active),-78.8% (active),-43.9% (active),-96% (active),-49.1% (active),-78.5% (active),-53.1% (active),-91.9% (active),-88.4% (active),-76.8% (active),-80.1% (active),-97.5% (active),-44.3% (active),-60.6% (active)
C=C(C)C(C(=O)OCC)(C(=O)OCC)C(C)C,114%,109%,111%,,,,96.5%,103%,117%,120%,116%,110%,112%,112%,112%,,105%,107%,108%,110%
